Screening results: PubChem BioAssay, several laboratories
HIF-2a inh: inhibitors of HIF-2a; 786-0 RCC cells HIF-2a reporter, luciferase luminescence, overnight; 360,000 compounds, 0.72% hits; inhibition, % at 18.8 µM;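 active = inhibition of the luminescence signal of 40% or more relative to plate controls, in a single-dose primary screen at 18.75 µM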
LGR2 inh: blocks bursicon-induced cAMP signaling via Drosophila LGR2; HEK293 LGR2, CRE-luciferase, bursicon-stimulated, 4 h; inhibition, % at 9.99 µM; 380,000 compounds, 0.35% hits; AID 720647;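 active = drop in luminescence signal, shown as inhibition above about 50% in the replicate tests, limit read from the data, passing the limit was not always enough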;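 note: agonist challenge used bursicon conditioned medium at about half maximal strength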
KKLEB cytotox: CF airway cell cytotoxicity counter-screen; activity change (cytotoxicity), % at 5 µM; KKLEB CF airway cells viability, ATPlite luminescence, overnight; hits give low values; cells stimulated with P. aeruginosa culture filtrate; 360,000 compounds, 0.36% hits;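 active = corrected activity change at or below -50% at 5 µM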
hiPSC survival: enhancers of human iPSC single-cell survival | hiPSC single-cell survival, ATPlite luminescence; 100% = ROCK inhibitor wells, 0% = DMSO | survival enhancement, % at 20 µM | 360,000 compounds, 0.044% hits | AID 602274; in the data active = survival enhancement above about 18%;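 note: cells exposed to compounds for 16 hours before the ATP read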
CF NFkB inh: blocks PAF-induced NF-kB reporter in cystic fibrosis cells; KKLEB NF-kB-GFP reporter, GFP fluorescence overnight; inhibition, % at 5 µM; 360,000 compounds, 0.86% hits; AID 588850;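 active = at least 50% inhibition at 5 µM, scaled per plate between neutral and stimulator controls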;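 note: PAF is a Pseudomonas aeruginosa culture filtrate used as stimulus; plate controls were PAF-stimulated DMSO wells for no effect and unstimulated DMSO wells for full effect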
TWEAK Fn14 block: TWEAK-Fn14 signaling inhibition. 360,000 compounds, 2% hits. inhibition, % at 10 µM. AID 1159606. TWEAK-stimulated Fn14 reporter cells, luciferase luminescence, 8 h; in the data active = inhibition above about 50%
An asterisk follows results filed as active; ? = inconclusive; nt = not tested or not shown. An excerpt weighted towards active compounds, which were near 2.3% of everything screened.

SMILES	HIF-2a inh	LGR2 inh	KKLEB cytotox	hiPSC survival	CF NFkB inh	TWEAK Fn14 block
COc1cc2c(cc1OC)C(=O)C(Br)CC2 (configuration not stated)	8.1	nt	-16.1	-1.1	69.5*	15.6
CCOC(=O)c1sc2nc3c(cc2c1N)COC(C(C)C)C3 (configuration not stated)	-93.6	nt	3.5	-2.6	-0.9	85.4*
O=C(Cn1nnc(-c2ccccc2NC(=O)c2ccccc2)n1)Nc1ccc2c(c1)OCCO2	-0.8	nt	-53.6*	-1.4	20.4	2.1
CC(=O)Nc1cc(-c2cccc(C(=O)NCCN(C)C)c2)cn2c(-c3ccccc3)cnc12	-17.4	-0.4	-2.8	-2.0	-12.0	-59.3
O=C1/C(=C/c2ccc(N3CCOCC3)o2)SC(=Nc2ccccc2)N1CCc1c[nH]c2ccccc12	92.6*	nt	-51.3*	19.1	-20.7	90.5*
C[C@@H]1CN([C@H](C)CO)C(=O)c2cc(C#Cc3cccnc3)cnc2O[C@@H]1CN(C)C(=O)CC1CC1	nt	1.4	nt	nt	nt	nt
O=c1c(O)c(-c2cc(O)c(O)c(O)c2)oc2cc(O)cc(O)c12	-3.1	nt	8.4	3.1	18.6	28.1
O=C(N/N=C1\CCc2ccccc21)c1ccc(O)cc1	-218.7	-54.7	-3.5	-0.4	2.2	50.5*
CC(/C=C1\SC(=S)N(NC(=O)c2ccc(C)cc2)C1=O)=C\c1ccccc1	-5.6	nt	-6.7	3.5	-13.8	-1.8
CCOC(=O)c1sc(NC(=O)Nc2ccccc2F)nc1C	-6.1	?	-34.6	-2.7	11.3	94.1*
O=C(N/N=C/c1cc([N+](=O)[O-])ccc1O)C12CC3CC(CC(C3)C1)C2	17.5	7.2	-21.8	-0.4	24.5	-9.9
O=C(/C=C/c1ccc(Cl)cc1Cl)Nc1cccc(S(=O)(=O)NC2=NCCC2)c1	-176.7	?	-58.3*	-3.4	-3.3	26.1
CCCNC(=O)N1CC2(CCN(C(=O)C3CCCCC3)CC2)c2c([nH]c3cc(OC)ccc23)[C@H]1CO	nt	-13.4	nt	nt	nt	nt
COc1ccccc1/C=C/C(=O)Nc1cccnc1Cl	-240.1	-52.5	-10.8	-0.6	13.4	-32.5
O=C(C[C@H]1C[C@@H]2c3cc(NC(=O)c4ccc5c(c4)OCO5)ccc3O[C@@H]2[C@@H](CO)O1)NCc1ccccn1	nt	15.6	nt	nt	nt	nt
CN(C)C(=O)c1ccc(-c2ccc(C3[C@@H]4CN(C(=O)C5CCCCC5)C[C@H]3N4)cc2)cc1 (some centres not stated)	nt	5.6	nt	nt	nt	nt
C[C@@H]1C[C@H]2[C@@H]3C[C@H](F)C4=CC(=O)C=C[C@]4(C)[C@@]3(Cl)[C@@H](O)C[C@]2(C)[C@H]1C(=O)COC(=O)C(C)(C)C	21.6	22.1	4.0	4.8	69.0*	-12.7
O=C(O)C1C2C=CC(C2)C1C(=O)Nc1ccc2c(c1)OCCO2 (configuration not stated)	13.4	nt	-4.8	7.3	5.5	64.7*
CCCCCCCC(=O)OCC(O)CO (configuration not stated)	-5.4	-7.0	-59.5*	-1.7	-8.0	-10.9
Cc1cccc(Cn2nnc3c2C(=O)c2ccccc2C3=O)c1	-26.1	nt	-4.7	-2.5	62.0*	11.0
COc1ccccc1C1(O)CCN(CC(=O)Nc2nc(-c3ccccc3)cs2)CC1	-22.8	35.9	-7.7	-0.7	-15.9	54.8*
CC1=NN(c2ccc(C)cc2)C(=O)/C1=C/c1ccc(-c2cc([N+](=O)[O-])ccc2O)o1	-13.5	-5.7	-41.3	-0.2	54.1*	-10.7
c1ccc(-n2nnc3c(N4CCOCC4)ncnc32)cc1	10.3	83.4*	3.0	-0.7	-19.1	86.9*
CCOC(=O)c1ccc(NC(=O)NCc2ccncc2)cc1	-7.9	nt	1.2	0.2	-5.1	-3.3
COc1ccc(CN2C(=NC(=O)CCc3ccccc3)SC3CS(=O)(=O)CC32)cc1 (configuration not stated)	9.0	-8.2	11.0	-0.5	-9.5	2.2
SMILES	HIF-2a inh	LGR2 inh	KKLEB cytotox	hiPSC survival	CF NFkB inh	TWEAK Fn14 block
C[C@@H]1CN([C@@H](C)CO)C(=O)c2cccc(NC(=O)Nc3ccc(F)cc3)c2O[C@H]1CN(C)S(=O)(=O)c1cn(C)cn1	nt	-2.0	nt	nt	nt	nt
O=C(Nc1nccs1)c1ccc(Br)c(S(=O)(=O)N2CCCC2)c1	-56.1	7.5	-6.2	-0.4	22.2	96.7*
CN(C)CCCNC(=O)C[C@H]1CC[C@@H]2[C@H](COc3ccc(NC(=O)C4CCC4)cc3C(=O)N2C)O1	nt	-4.7	nt	nt	nt	nt
COc1ccc(S(=O)(=O)Nc2ccc(O)c3ccccc23)cc1	38.0	nt	-47.9	-2.9	89.8*	10.5
COc1ccc2c(c1OC)C(=O)N1c3ccccc3SC21 (configuration not stated)	-243.6	-105.2	-3.9	-0.4	-6.3	-55.9
CC1CCN(CCCn2c(=S)[nH]c3ccc(N4CCOCC4)cc3c2=O)CC1	12.6	nt	-67.1*	-0.9	8.5	-16.3
COc1ccccc1-c1ccc2c(c1)O[C@@H](CN(C)C(=O)c1ccccc1)[C@@H](C)CN([C@@H](C)CO)S2(=O)=O	nt	6.4	nt	nt	nt	nt
Cc1cccc(NC(=S)N=Nc2c(O)[nH]c3ccccc23)c1	-73.1	9.8	6.5	0.7	18.9	82.6*
Cc1ccc(NC(=O)c2nc[nH]c2C(=O)NCCCCCNC(=O)OC(C)(C)C)cc1	0.8	nt	-7.4	-2.4	23.6	4.8
CC(=O)Oc1ccc(C#C/C=C2\c3ccccc3C(=O)N2c2ccccc2)cc1	-167.7	nt	-3.0	-2.1	25.5	50.7*
Cc1ccc(C(NC(=O)NC(C)c2ccccc2)C(Cl)(Cl)Cl)cc1F (configuration not stated)	19.3	?	-12.9	-0.6	30.2	55.3*
Cc1c(C(=O)OCCOc2ccccc2)[nH]c2c1C(=O)CCC2	-40.4	nt	-8.4	4.0	-0.1	82.0*
COC(=O)C1=C(C)N(Cc2ccccc2)C(=NCc2cccc(C(F)(F)F)c2)N[C@H]1c1cccc(F)c1	9.8	-8.3	-97.2*	-7.1	84.3*	-13.0
CC1CCN(S(=O)(=O)c2ccc3c(c2)C(=NO)c2cc(S(=O)(=O)N4CCC(C)CC4)ccc2-3)CC1	1.4	nt	-5.3	-3.0	82.8*	-127.4
Cc1ccc(C(=O)Oc2cc(N)n(S(=O)(=O)c3ccc(C)cc3)n2)cc1	19.5	5.7	8.3	-2.8	-11.1	68.0*
Brc1ccc(NC2=Nc3ccccc3CC2)cc1	-229.8	nt	2.6	-2.2	-31.5	1.8
O=C(/C=C/c1ccco1)Nc1scc(-c2ccccc2)c1C(=O)O	-87.4	17.4	-3.9	-0.7	1.2	66.9*
CCCC(=O)Nc1ccc2c(c1)C(=O)N(C)C[C@H](OC)[C@H](C)CN(C(=O)CN(C)C)[C@@H](C)CO2	nt	-4.7	nt	nt	nt	nt
Cc1noc(C)c1NC(=O)N(C)C[C@H]1Oc2ccc(NC(=O)NC3CCCCC3)cc2C(=O)N([C@@H](C)CO)C[C@H]1C	nt	0.2	nt	nt	nt	nt
COc1ccc(NC(=O)c2ccccn2)cc1	31.2	nt	-13.6	-4.3	1.3	84.5*
O=C(O)c1ccc(N/N=C/c2cc(Br)cs2)cc1	23.0	42.5	5.7	0.2	3.1	-5.8
COc1ccc(C#Cc2ccc3c(c2)[C@H]2[C@H](CCN2C(=O)C2CCC2)[C@@H](CO)N3)cc1	nt	17.2	nt	nt	nt	nt
COc1ccc(NC(=O)Nc2ccc3c(c2)C(=O)N([C@H](C)CO)C[C@@H](C)[C@H](CN(C)S(=O)(=O)c2c(C)noc2C)OCCCC[C@H](C)O3)cc1	nt	8.9	nt	nt	nt	nt
